A selection: hits, their analogues and other compounds. The true share with any hit is near 3.2%.
p53 reactivation: re-activators of mutant p53. H1299 p53-A138V BP100-luciferase reporter, luminescence, 24 h. Potency, µM (highest dose often 92.2 µM), for the others: at the highest dose activity change, positive = activation, actives largely listed as activators. 320,000 compounds, 0.063% hits. AID 504706; also: potency is read from the fitted curve at half-maximal effect; % of control where 0% means no effect; nearly all actives have a fitted effect of over 45% in size
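p53-null H1299 cells stably carrying temperature-sensitive p53-A138V and a BP100-luciferase reporter were pinned with compounds (4-point, 1:5 series) and held 24 hrs at 37 deg C. Luminescence was read 10 min after detection reagent.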
BRCA1 expr up: activators of BRCA1 expression | MCF7-BRCA1-FFLuc reporter, luminescence, 48 h; response scale: scaled: vehicle 0%, 10 µM genistein 100% | Potency, µM (top dose mostly 46.1 µM), inactives show at the top dose activation, hits mostly activators | 380,000 compounds, 1.1% hits; also: potency is read from the fitted curve at half-maximal effect; nearly all actives have a fitted effect of over 80% in size
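Compounds are tested at multiple concentrations on MCF7 BRCA1-luciferase reporter cells seeded at 2000 per well; after 48 h, a single luminescence end-point is taken and curves fitted to the normalized data.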
IL-2 act: activates IL-2 in a cell-based reporter assay; IL-2 activation reporter assay, cell-based qHTS; stimulated with anti-CD3/CD4/CD28 beads; in transgenic mouse T cells; activation, % (series mostly up to about 46 µM); 360,000 compounds, 0.065% hits; in the data active = activation above about 50%; inconclusive = mostly about 30% to 49%; also: 0% is about no effect
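First, unstimulated transgenic mouse T cells were exposed to compound for 60 min. Next, anti-CD3/anti-CD4-coated beads with anti-CD28 were added. Finally, after 18 h at 37 degrees C, EGFP and DsRed were imaged.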
Nrf2 inh: inhibitors of Nrf2 signaling | AID 504444 | Potency, µM (doses to about 46 µM), for the others: top-dose activity change, negative = inhibition, hits mostly inhibitors | 360,000 compounds, 2.1% hits | A549 ARE-Fluc reporter, luciferase luminescence, 18-24 h; also: potency is read from the fitted curve at half-maximal effect; % is scaled to controls: 0 for no effect and ±100 for the full control effect; nearly all actives have a fitted effect of over 60% in size
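Nrf2 function is reported as luminescence of an ARE-controlled luciferase in A549 cells. Compounds were tested at several concentrations, and a CellTiter-Fluor read on the same wells flagged cytotoxicity.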
Nrf2 ARE act: activates Nrf2 signaling | Potency, µM (titrated, usually from 46.1 µM), for the others: top-dose activation, most hits filed as activators | 410,000 compounds, 0.31% hits | AREc32 ARE-luciferase reporter (MCF7-derived line), luminescence, 24 h | AID 624171; also: potency is read from the fitted curve at half-maximal effect; % of control where 0% means no effect; nearly all actives have a fitted effect of over 65% in size
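Cells of the AREc32 ARE-luciferase line are plated in OPTI-MEM containing 5% FBS and left overnight at 37 deg C. Compounds are pinned in, incubation continues 24 hr, and firefly luciferase signal is then measured.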
A549 tox: counter-screen for Nrf2 inhibitors: cytotoxicity in A549 cells; 390,000 compounds, 0.16% hits; Potency, µM (top dose mostly 46 µM), for inactives: at the top dose activity change, negative = cytotoxicity, most hits filed as inhibitors; AID 504648; A549 ARE-Fluc cells, CellTiter-Fluor viability, 18-24 h; also: potency is read from the fitted curve at half-maximal effect; % is scaled to controls: 0 for no effect and ±100 for the full control effect
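A549 ARE_Fluc cells in 5% FBS OPTI-MEM were exposed to compounds in concentration-response for 18-24 h at 37 deg C. Viability was read by CellTiter-Fluor fluorescence (Ex 405/Em 525) after 30 min, before the luciferase read.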
Starred values were filed as active, the others as inactive; [ ] = another dose, or the depositor's remark. Unless noted, calls follow the shape of the dose curve; as a rule, active = well fitted curve in the direction sought with a large enough effect; inconclusive = small, poorly fitted or top-dose-only effect, or another doubt; inactive = no such curve, though single readings can be large; an effect the other way counts as inactive or inconclusive.

For O=C(NCC1CCCO1)Nc1ccc(Cl)cc1 (stereo unspecified) the results were BRCA1 expr up 10µM*, IL-2 act 0, Nrf2 inh inconclusive, Nrf2 ARE act 2% and A549 tox -6%.
Screening CCN(C(=O)NCc1noc2ccccc12)c1cc(C)ccc1C returned Nrf2 inh -11%, Nrf2 ARE act 0% and A549 tox 14%.
Screening COc1ccc(OC)c2sc(NC(=O)CCSc3ccccc3)nc12 returned p53 reactivation 10%, BRCA1 expr up -8%, IL-2 act -3, Nrf2 inh -9%, Nrf2 ARE act 4% and A549 tox 4%.
Screening O=C(CS)Nc1ccc2ccccc2c1 returned p53 reactivation -1%, BRCA1 expr up -29%, IL-2 act -5, Nrf2 inh 5%, Nrf2 ARE act 17% and A549 tox -3%.
For COc1ncc(-c2ccc(N3C(c4ccc([N+](=O)[O-])cc4)=Cc4ccccc4C3CC(C)=O)cc2)cn1 (stereo unspecified) the results were BRCA1 expr up 6%, IL-2 act 0 and Nrf2 ARE act 0%.
Screening Cc1nn(C)c(Sc2ccccc2N)c1[N+](=O)[O-] returned p53 reactivation inconclusive, BRCA1 expr up -30%, IL-2 act -1, Nrf2 inh 8%, Nrf2 ARE act 14µM* and A549 tox -1%.
Cc1cc(C(F)(F)F)c(C#N)c(N2CCOCC2)n1 was read as p53 reactivation -17%, BRCA1 expr up -1%, IL-2 act -1, Nrf2 inh 17%, Nrf2 ARE act 2% and A549 tox 1%.
COCc1nc2oc3ccc(C)cc3c(=O)c2cc1C(=O)OC was read as p53 reactivation 2%, BRCA1 expr up 3.2µM*, IL-2 act 0, Nrf2 inh inconclusive, Nrf2 ARE act 2% and A549 tox 1%.
Cc1ccc(C(=O)Nc2cccc(S(=O)(=O)N3CCCCC3)c2)cc1[N+](=O)[O-] was read as p53 reactivation -5%, BRCA1 expr up -45%, IL-2 act -1, Nrf2 inh 16µM*, Nrf2 ARE act 1% and A549 tox -15%.
`COc1ccccc1CNC(=O)CCCn1c(=O)c2ccccc2n(Cc2ccc(F)cc2)c1=O` gave BRCA1 expr up 4%, Nrf2 inh -29%, Nrf2 ARE act 0% and A549 tox -6%.
For Cc1cccc(-n2ncc3c2CCCC3NC(=O)c2ccc[n+]([O-])c2)c1C (stereo unspecified) the results were p53 reactivation -6%, BRCA1 expr up -2%, IL-2 act -2, Nrf2 inh inconclusive, Nrf2 ARE act -1% and A549 tox -2%.
`CC(=O)c1c(C)[nH]c(C(=O)Nc2ccc(Cl)c(S(=O)(=O)N(C)C)c2)c1C` gave p53 reactivation -1%, BRCA1 expr up 88%, IL-2 act 2, Nrf2 inh inconclusive, Nrf2 ARE act 18% and A549 tox -8%.
COc1ccc(/C=C/C(=O)N2CCN(c3ccccc3)CC2)cc1S(=O)(=O)N1CCOCC1 was read as p53 reactivation -2%, BRCA1 expr up -36%, IL-2 act 0, Nrf2 inh 13µM*, Nrf2 ARE act 3% and A549 tox -13%.
Screening COc1ccc(Cc2nc(-c3ccccc3)no2)cc1 returned p53 reactivation 21%, BRCA1 expr up 11µM*, IL-2 act 0, Nrf2 inh inconclusive, Nrf2 ARE act 5% and A549 tox 0%[1.84 µM].
`CCOc1cccc(NCc2cc3c(C(C)(C)C)nn(-c4ccccc4)c3[nH]c2=O)c1` gave p53 reactivation 14%, BRCA1 expr up -41%, IL-2 act -2, Nrf2 inh 21µM*, Nrf2 ARE act 23% and A549 tox inconclusive.
`Cc1cccc(NC(=O)c2oc3ccccc3c2NC(=O)c2cc(=O)c3cc(Cl)ccc3o2)c1` gave Nrf2 inh 3%, Nrf2 ARE act 0% and A549 tox 3%.
`CNc1cccc(S(=O)(=O)N2CCN(S(=O)(=O)c3ccc4c(c3)OCCO4)CC2)c1` gave Nrf2 inh -2% and A549 tox 6%.
COc1ccc2nc3ccccc3nc2c1 was read as p53 reactivation 12%, BRCA1 expr up 13µM*, IL-2 act 0, Nrf2 inh inconclusive, Nrf2 ARE act 5% and A549 tox -12%.

Compound activity deposited in PubChem BioAssay by National Center for Advancing Translational Sciences (NCATS).
